Each structure is given as a SMILES string. Among all 360,000 compounds or so, about 1,700 (0.47%) were called active. Entries that show only a call come without a potency. Roughly 2% stayed inconclusive and do not appear here. Calls follow the shape of the dose curve; as a rule, active = well fitted inhibition curve with a large enough effect; inconclusive = small, poorly fitted or top-dose-only effect; inactive = no such curve, though single readings can be large or run the other way. The full list was thinned out, with actives kept by preference.
Potency is read from the fitted curve at half-maximal effect.

Sequence of Bifunctional 3'-5' exonuclease/ATP-dependent helicase WRN (Homo sapiens) (Q14191 whole entry, looked up): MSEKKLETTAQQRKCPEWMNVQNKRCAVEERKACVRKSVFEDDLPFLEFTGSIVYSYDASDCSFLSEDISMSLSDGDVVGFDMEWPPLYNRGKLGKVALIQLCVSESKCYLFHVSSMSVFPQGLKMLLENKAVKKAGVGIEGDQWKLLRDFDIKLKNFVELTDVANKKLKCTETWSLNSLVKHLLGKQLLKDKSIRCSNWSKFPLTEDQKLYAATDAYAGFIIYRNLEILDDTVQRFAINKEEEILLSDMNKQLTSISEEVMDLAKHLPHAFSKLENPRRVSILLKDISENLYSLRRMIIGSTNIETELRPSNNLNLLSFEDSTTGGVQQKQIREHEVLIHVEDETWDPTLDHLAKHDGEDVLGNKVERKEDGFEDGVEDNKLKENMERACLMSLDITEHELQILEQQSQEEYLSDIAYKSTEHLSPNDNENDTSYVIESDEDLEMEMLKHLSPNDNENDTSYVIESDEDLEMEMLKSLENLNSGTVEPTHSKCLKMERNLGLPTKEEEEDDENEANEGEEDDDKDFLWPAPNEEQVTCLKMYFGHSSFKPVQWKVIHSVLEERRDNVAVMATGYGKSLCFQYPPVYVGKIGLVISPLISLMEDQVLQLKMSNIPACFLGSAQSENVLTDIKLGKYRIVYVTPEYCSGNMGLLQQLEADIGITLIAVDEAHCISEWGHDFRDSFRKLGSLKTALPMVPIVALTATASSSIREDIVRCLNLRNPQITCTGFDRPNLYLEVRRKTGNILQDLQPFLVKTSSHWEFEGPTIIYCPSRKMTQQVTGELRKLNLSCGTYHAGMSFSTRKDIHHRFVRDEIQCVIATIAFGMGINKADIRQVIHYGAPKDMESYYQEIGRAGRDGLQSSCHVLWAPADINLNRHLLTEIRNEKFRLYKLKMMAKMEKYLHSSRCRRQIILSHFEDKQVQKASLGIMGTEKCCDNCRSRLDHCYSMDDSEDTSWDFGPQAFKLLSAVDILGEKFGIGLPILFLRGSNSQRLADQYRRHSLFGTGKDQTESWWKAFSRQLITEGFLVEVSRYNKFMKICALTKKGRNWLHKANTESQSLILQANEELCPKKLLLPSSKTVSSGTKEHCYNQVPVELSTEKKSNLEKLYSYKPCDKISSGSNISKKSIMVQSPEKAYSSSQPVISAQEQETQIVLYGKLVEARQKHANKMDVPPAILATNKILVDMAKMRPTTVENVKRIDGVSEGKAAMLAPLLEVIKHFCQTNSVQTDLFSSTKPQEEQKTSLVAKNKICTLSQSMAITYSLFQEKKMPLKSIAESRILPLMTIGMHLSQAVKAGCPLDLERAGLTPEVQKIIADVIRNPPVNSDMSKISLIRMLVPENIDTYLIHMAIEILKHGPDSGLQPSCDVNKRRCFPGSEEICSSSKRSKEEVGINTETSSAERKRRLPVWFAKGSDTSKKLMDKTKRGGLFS

This assay deals with Bifunctional 3'-5' exonuclease/ATP-dependent helicase WRN (Homo sapiens) (UniProt Q14191). Put plainly: qHTS for Inhibitors of WRN Helicase. Also: nearly all actives have a fitted effect of over 55% in size. To be noted: WRN helicase unwinding, fluorescent forked duplex, kinetic; series mostly up to 114 µM. The text has this:
Inhibition of DNA repair is proposed as a strategy for combating cancer. Synthetic lethality is an approach that exploits preexisting DNA repair deficiencies in certain tumors to develop inhibitors of DNA repair pathways that compensate for the tumor-associated DNA repair deficiency. Because helicases play critical roles in the DNA damage response and in DNA repair, particularly in actively dividing and replicating cells, characterization of synthetic lethal relationships of DNA helicases may be of value in developing improved anticancer treatment strategies; moreover, small molecules that specifically target a given DNA helicase may be useful for understanding its role in cellular nucleic acid metabolism. The goal of this project is to identify small molecule, non-covalent chemical inhibitors of the Werner syndrome (WS) helicase (WRN), which plays an important role in cell proliferation, the replication stress response, and DNA repair. […] The WRN gene product that is defective in the chromosomal instability disorder has DNA helicase and exonuclease activities and interacts with a number of nuclear proteins to maintain genomic stability. We will employ an optimized high-throughput screening assay that utilizes a fluorescence intensity modulation scheme with a fluorophore and quencher positioned near one another within a duplex deoxyoligonucleotide that contains a single forked structure. After a high-throughput screen of the ~350,000-member Molecular Libraries Small Molecule Repository (MLSMR) collection, followed by data analysis and hit selection, a panel of confirmatory, as well as secondary and ternary, assays will be employed to identify high-confidence WRN inhibitors. Structure-activity relationships will be investigated for the top candidate inhibitor series through medchem expansion. These are the results of the primary screening campaign against the MLSMR. NIH Chemical Genomics Center [NCGC] NIH Molecular Libraries Probe Centers Network [MLPCN] MLPCN Grant: MH096530 Assay Submitter (PI): Robert Brosh, National Institute of Aging
Three muL of reagents (buffer in columns 3 and 4 as negative controls; WRN at 20 nM final concentration in columns 1 and 2 as positive controls; columns 5-48 as test reactions) will be dispensed into a 1536-well Greiner black plate via solenoid-valve based nanoliter dispensers. Compounds (23 nL each in columns 5-48) and control (23 nL each in column 2 as dose-response) will be transferred via a Kalypsys pintool equipped with a 1536-pin array. Plates will be incubated for 15 min at room temperature, and then 1 µL of substrate (100 nM forked duplex oligonucleotide and 2 mM ATP final concentrations) will be added to start reaction, and plate will be transferred into a ViewLux high-throughput CCD imager where reaction progress is measured in kinetic mode using standard red-fluorescence optics (excitation filter 525 nm, emission filter 598 nm).
In the case of `COc1cccc(/C=N/Nc2ccc(S(=O)(=O)Nc3ccccc3C(=O)O)cc2[N+](=O)[O-])c1O`, the Potency was 39.8 µM (active).

`CCOC(=O)N1CCC(N2Cc3cccc(C(=O)Nc4ccc(S(=O)(=O)N(CC)CC)cc4)c3C2=O)CC1`: the Potency result is “inactive”.

As for `C#CCOCCOCCOCCNc1nc(N2CCN(C(=O)CCCCCCCCCCNC(=O)Cn3cc(CCCCCN)nn3)CC2)nc(N2CCN(C(=O)CCCCCCCCCCNC(=O)[C@H](CO)n3cc(CCCSC)nn3)CC2)n1`, the Potency was 31.6 µM (active).

On to `CC(=O)Nc1cncc(-c2ccccc2CO)n1`, for which the Potency entry was “inactive”.

With `CC1CCCC(NC(=O)c2cc(-c3ccncc3)nc3ccccc23)C1C` (stereo not given), the Potency entry was “inactive”.

On to `COC(=O)c1ccc(C(NC(=O)OCc2ccccc2)/C(C)=C/[C@@H](C)C(=O)NCc2ccc(OC)c(OC)c2)cc1` (stereo not given in full), for which the Potency entry is “inactive”.

With `CCCCOCCCNC(=O)C[C@@H]1C[C@@]2(C(=O)OCC)CCCC=C2N(CCC2=CCCCC2)C1=O`, the Potency entry is “inactive”.

As to `CCOC(=O)c1c(NC(=O)CSc2nnc(CN3CCOCC3)n2C)sc2c1CCCC2`, the Potency entry was “inactive”.

With `N#Cc1c(C(F)(F)F)cc(-c2cccs2)nc1N1CCCCC1`, the Potency result was “inactive”.

As for `Cc1ccc(CCC(=O)Nc2ncc(Cc3cc(Cl)ccc3Cl)s2)o1`, the Potency result is “inactive”.

For the compound `CCOC(=O)N1CCC(NC(=O)CN2C(=O)COc3ccc(C(C)(C)C)cc32)CC1`, the Potency result was “inactive”.

Take `COc1ccc2c(c1)C(=C(C#N)C#N)C(=O)N2CCc1ccccc1`: the Potency is 50.1 µM (active).

Take `Cc1c(CC(=O)N2CCN(C(=O)C3COc4ccccc4O3)CC2)c(=O)oc2c(O)c(O)ccc12` (stereo not given): the Potency is 10 µM (active).

On to `CC1(c2cccc(N)c2)OCCO1`, for which the Potency result is “inactive”.

`Cc1ccccc1-c1nc(NC(C)C)nc2cc(-c3ccccc3)sc12`: the Potency result was “inactive”.

In the case of `COc1ccc(CS(=O)/C(Cl)=C(/Cl)C(=O)Nc2ccc(OC)nc2)cc1` (stereo not given), the Potency is 17.8 µM (active).

Turning to `COc1ccc(NC(=O)c2cc(-c3cc(OC)c(OC)c(OC)c3)nc3ccccc23)c(OC)c1`, the Potency entry is “inactive”.

Consider `COc1ccc([C@H]2CC(=O)C[C@@H](CCn3cc(CC4CCCC4)nn3)O2)cc1`, for which the Potency entry was “inactive”.

As to `CCc1nnc(NC(=O)c2cc(S(=O)(=O)N3CCCCC3)ccc2C)s1`, the Potency result was “inactive”.

Regarding `O=S(=O)(O)c1cc2onnc2c2ccccc12`, the Potency is 56.2 µM (active).

In the case of `Clc1ccccc1CSc1nnc(-c2ccco2)c(-c2ccco2)n1`, the Potency was 50.1 µM (active).

Regarding `O=S(=O)(NC1CC1)c1ccc(F)c(F)c1`, the Potency result is “inactive”.

Regarding `COc1ccc(Cn2c(=O)sc3ccccc32)cc1OC`, the Potency entry was “inactive”.

With `COc1cc(/C=C/C(=O)OCC(=O)NC(=O)NCc2ccccc2)ccc1OCC#N`, the Potency result was “inactive”.

Take `COC(=O)[C@@]12C[C@@H](CC(=O)NCCCCc3ccccc3)C(=O)N(CCc3ccc(OC)c(OC)c3)C1=CCC(C)(C)C2`: the Potency result is “inactive”.

With `O=C(COC(=O)c1cnccn1)Nc1ccc(Cl)cc1C(F)(F)F`, the Potency result was “inactive”.

Consider `Cc1cc(C)c(S(=O)(=O)N2C=CC(C(F)(F)F)=NCC2)c(C)c1`, for which the Potency result was “inactive”.

For the compound `C#CCOCCOCCOCCNc1nc(N2CCN(C(=O)C(Cc3ccc(O)cc3)n3cc(C(N)CC(C)C)nn3)CC2)nc(N2CCN(C(=O)C(Cc3ccc(O)cc3)n3cc(C(N)C(C)CC)nn3)CC2)n1` (stereo not given), the Potency entry is “inactive”.

`O=C(N/N=C/c1sc(N2CCCCC2)nc1-c1cccs1)c1cccnc1`: the Potency result is “inactive”.

For `O=C(O)CSC(NC(=O)c1cccnc1)(C(F)(F)F)C(F)(F)F`, the Potency result is “inactive”.

For `O=C1Nc2ccc(Br)cc2/C1=N/N=C/C1=C(N2CCOCC2)C(=C\c2ccccc2)/CC1`, the Potency entry was “inactive”.

Regarding `CCOC(=O)[C@]12CCCC=C1N(CCC1=CCCCC1)C(=O)[C@H](CC(=O)NCCCCc1ccccc1)C2`, the Potency result was “inactive”.

As for `O=C(CC1SC(N2CCOCC2)=NC1=O)Nc1ccccc1F` (stereo not given), the Potency result is “inactive”.

As to `Cc1ccc(CCNC(=O)CN2C(=O)CSc3ccc(S(=O)(=O)N4CCOCC4)cc32)cc1`, the Potency result is “inactive”.

With `O=C(CNS(=O)(=O)c1ccc(Br)s1)NCc1ccc2c(c1)OCO2`, the Potency entry is “inactive”.

In the case of `CC1=NN(c2ccc(Cl)c(C(=O)O)c2)C(=O)/C1=C/c1ccc(-c2ccccc2[N+](=O)[O-])o1`, the Potency was 44.7 µM (active).

Consider `Cc1ccc2c(NC(=O)C3CC3)cccc2n1`, for which the Potency entry is “inactive”.

Regarding `CC(=O)Nc1ccc(S(=O)(=O)NCC(=O)OCc2cc(=O)oc3ccc4ccccc4c23)cc1`, the Potency result is “inactive”.

In the case of `Cc1nnsc1S(=O)(=O)Cc1ccccc1Cl`, the Potency result is “inactive”.

Consider `CC(=O)c1ccc(NC(=O)C(C)N(C)CC(=O)Nc2ccccc2Cl)cc1` (stereo not given), for which the Potency result is “inactive”.

As to `CCCCCCc1cc2cc(-c3nnc(-c4ccccc4)o3)c(=O)oc2cc1O`, the Potency was 56.2 µM (active).

As for `O=C1NC[C@H](CCCCN2CCN(CCc3ccccc3)C(=O)C2=O)N(CC2CCCCC2)C1=O`, the Potency result was “inactive”.

For `CC(C)c1ccc(NC(=O)CCN2C(=O)c3ccc([N+](=O)[O-])cc3C2=O)cc1`, the Potency entry is “inactive”.

For the compound `CCc1ccccc1NC(=O)CN(c1ccc(OC)cc1OC)S(=O)(=O)c1ccccc1[N+](=O)[O-]`, the Potency entry was “inactive”.

On to `Nn1c(SCC(=O)Nc2nccs2)nnc1-c1ccco1`, for which the Potency result was “inactive”.

With `C=C1C(=O)OC2C1CCC(C)=CCCC1(C)OC21` (stereo not given), the Potency entry is “inactive”.

As for `O=C1CSC(=S)N1/N=C/c1ccc(O)c([N+](=O)[O-])c1`, the Potency was 79.4 µM (active).

Regarding `C#CCOCCOCCOCCNc1nc(N2CCN(C(=O)[C@H](CO)n3cc([C@@H](N)C(C)C)nn3)CC2)nc(N2CCN(C(=O)[C@H](CCC(=O)O)n3cc([C@@H](N)[C@H](C)CC)nn3)CC2)n1`, the Potency entry is “inactive”.

Take `CCC1OC(C2CC2)CC2=C1C(=O)OC(C)(C)O2` (stereo not given): the Potency entry was “inactive”.

`O=S(=O)(NC1CC1)c1ccc(Cl)cc1`: the Potency result is “inactive”.

Source of the values: PubChem BioAssay AID651768 (National Center for Advancing Translational Sciences (NCATS), 2012).
